Data on 55 compounds can be found in ChEMBL document CHEMBL3988442, “University of Dundee, Small-Polar-MMV Screening Library” (2021).

The whole screen tested about 48,000 compounds, of which about 13,000 (27%) showed an effect of 50% or more. The list shows a part of the results.

The test deals with Wolbachia pipientis. The experiment in a line: Anti-Wolbachia Cell-Based Screen. As to conditions: 5 µM. Also on record: scale not given: in the data most compounds retested in dose-response had high values. Format: functional.
With `N#CCCN(Cc1ccccn1)C(=O)Nc1cccnc1`, the “Percent Effect” value is listed as -3.639%.
Turning to `CC(C)CC(=O)N1CCC2(CC1)NC(=O)[C@H]1CN(C(=O)N(C)C)C[C@H]12`, the “Percent Effect” value is listed as -16.51%.
Take `Cn1ccnc1C(=O)N1CCC2(CCN2Cc2ccc(F)cc2)C1.O=C(O)C(F)(F)F` (stereo not given): the “Percent Effect” value stood at 107.3%.
The result for `Cc1cnn(CC2CC2)c1NC(=O)c1cccnc1O` reads -0.1453%; that for `CCc1nccn1C1CCCN(C(=O)c2ccc3[nH]nnc3c2)C1` (stereo not given), -5.197%.
Turning to `CCc1ncnc2c1CCN(CCOC)CC2.O=C(O)C(F)(F)F`, the “Percent Effect” value was 104.9%.
The value for `CC(C)(C)OC(=O)NCC1CCCCN1Cc1ccncc1` (stereo not given) was -3.492%; that for `COCCN(C)c1ccc(NCc2cscn2)nc1` was 1.249%; that for `COCCN1CCN(Cc2c(C)noc2C)Cc2cccnc21.O=C(O)C(F)(F)F.O=C(O)C(F)(F)F` was -0.8432%.
The value for `CC(=O)N[C@@H](CC(C)C)C(=O)N1CCC(n2cc(CO)nn2)CC1` was -15.95%.
For `CSCC[C@H](N)C(=O)NCc1cc2n(n1)CCCN(C(=O)C1CCC1)C2`, the “Percent Effect” value is listed as 51.59%.
The value for `CC(=O)N1CCN(C(=O)NCc2ccccc2Cn2ccnc2)CC1` was -14.94%.
The result for `Cc1nc(CN2C[C@@H]3CN(C(=O)C4(C#N)CC4)C[C@@H]3C2=O)cs1.O=C(O)C(F)(F)F` reads -7.986%; that for `CCN1CCN(C2CCN(Cc3ncc(C(C)(C)C)o3)CC2)C1=O`, -2.934%; that for `COc1ccnc(N2CCN(C(=O)c3csc(C)n3)CC2)n1`, -2.798%.
The value for `CCS(=O)(=O)N1CCc2ccc(NC(=O)NCc3ccccc3)cc21` was 168.3%.
On to `Cc1cc(C2CCCN(Cc3ncc(C(C)C)o3)C2)n[nH]1` (stereo not given), for which the “Percent Effect” value is given as 8.603%.
Consider `COCC1CN(Cc2ccc(C)o2)Cc2cnn(CC3CCOCC3)c21.O=C(O)C(F)(F)F.O=C(O)C(F)(F)F` (stereo not given), for which the “Percent Effect” value turned out to be 3.505%.
The result for `Cc1ccccc1CN1CCCN(CCN2CCOC2=O)CC1` reads 6.019%.
The value for `Cc1ccc(CNS(=O)(=O)CCCC#N)cc1F` was 111.5%.
The value for `O=C(C1CCOC1)N1CCc2ncc(CNc3ccccn3)n2CC1` (stereo not given) was -18.08%; that for `CC(=O)N1CCC(C(=O)NCCN2CCC(C)CC2)CC1` was -2.341%; that for `O=C(NCC1=CCCCC1)C(c1cccnc1)N1CCCC1` (stereo not given) was 4.63%.
As to `CCc1noc(CN(C)C(=O)C2COc3ccccc3C2)n1` (stereo not given), the “Percent Effect” value is listed as 19.12%.
The value for `CC(C)(C)C1CCC(NCCN2CCOCC2)CC1` (stereo not given) was -13.34%; that for `CC(O)CN1CCN(Cc2nnc(C3CC3)o2)CC1` (stereo not given) was 3.93%.
The result for `CC(C)N1CCCC2(CCN(Cc3nncn3C(C)C)C2)C1=O` (stereo not given) reads 92.74%.
The value for `Cc1nc(CN(C)C2CCN(CC(=O)NC3CCOCC3)C2)no1` (stereo not given) was -6.239%; that for `CCc1noc(CNc2ccc(CC(=O)N3CCSCC3)cc2)n1` was 21.21%; that for `Cc1cnn(CC2CCCN2CC(=O)N(C)CCC#N)c1` (stereo not given) was -15.64%.
Turning to `Cc1nccc(CNC(=O)N2CCN(Cc3ccccc3)C[C@H]2C)n1`, the “Percent Effect” value is on record as -2.521%.
The value for `CC(c1ccccn1)N(C)Cc1cccc(C(=O)Nc2nccn2C)c1` (stereo not given) was 66.38%.
The value for `CCNC(=O)C1CN(Cc2c(-c3cc(C)on3)nn(C)c2Cl)CCO1` (stereo not given) was -15.99%; that for `c1csc(CN2CCC3(CC2)COCCN3CC2CC2)n1` was -11.56%; that for `CC(=O)N1N=C(c2ccccc2)OC1C(=O)NCCN(C(C)C)C(C)C` (stereo not given) was 125.8%.
The value for `CCS(=O)(=O)N1CCC2(CC1)CC(Oc1ccccn1)CO2.O=C(O)C(F)(F)F` (stereo not given) was 11.25%.
In the case of `CN(C)c1cc(CNC(=O)c2cccnc2O)ccn1`, the “Percent Effect” value is 123.9%.
The result for `Cc1cc(NC(=O)CN2CCn3c(nnc3-c3ccccc3)C2)no1` reads 6.417%.
The value for `NC(=O)Nc1cccc(C(=O)N(Cc2ccc(F)cc2)C2CC2)c1` was -11.54%.
The result for `Cc1ccc(-c2nnc(C3CCCN3S(=O)(=O)c3cnn(C)c3C)o2)s1` (stereo not given) reads 112%.
Take `CC(OCC1CC1)C(=O)N1CCCN(c2cccnn2)CC1` (stereo not given): the “Percent Effect” value is given as -4.711%.
On to `CCc1nc(N)sc1C(=O)N1CCC(c2cc(O)nc(C)n2)CC1`, for which the “Percent Effect” value is given as -4.912%.
The result for `Cn1nc(C2CCCN2)c2c(C(=O)NCC(F)(F)F)cc(C3CC3)nc21` (stereo not given) reads 125.9%.
The value for `Cc1cnn(CCNC(C)c2nnc(-c3cccc(Cl)c3)o2)c1` (stereo not given) was -21.78%; that for `Cn1ncc2c(N3CCN(CCC(N)=O)CC3)nc(C3CCCC3)nc21` was 3.18%; that for `Cn1cnc2c1CCN(Cc1csc(C3CCCCC3)n1)C2` was 104.6%.
The value for `CCn1ccc2ccc(CN3CCCC3c3nc(C(C)C)no3)cc21` (stereo not given) was -10.44%; that for `Cn1cccc1C(=O)NCc1cn2c(n1)CN(Cc1cccnc1)CC2.O=C(O)C(F)(F)F.O=C(O)C(F)(F)F` was -5.868%; that for `CC(C)c1cc(CN(C)C(=O)C(C)N2CCc3ccccc3C2)no1` (stereo not given) was 103.9%.
With `O=C(C1CNCCO1)N1CCCC(c2ccccc2)(c2ccccc2)C1` (stereo not given), the “Percent Effect” value is recorded as -4.785%.
The value for `NC(=O)C1CCCN(Cc2c(-c3ccco3)[nH]c3ncccc23)C1` (stereo not given) was -7.112%.
The value for `CCc1cc(C(=O)NCC2CCN(Cc3cccc(C)n3)C2)on1` (stereo not given) was 1.32%; that for `O=C(Cn1cc(C(=O)O)ccc1=O)Nc1ccc(Cl)cc1F` was 21.2%; that for `COCC(=O)N1CCCC(c2cccc(-n3ccnc3)n2)C1` (stereo not given) was 83.17%.
The value for `NC(=O)c1cn[nH]c1C1CCCN1C(=O)c1ccccc1` (stereo not given) was 135.8%.
